From PubChem BioAssay (Tox21) come the findings set out here.

The nature of assay [1]: qHTS assay to identify small molecule agonists of the estrogen receptor alpha (ER-alpha) signaling pathway in the presence of an antagonist - cell viability counter screen (AID 1259386).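 Further: series mostly up to about 92 µM; cells exposed to compounds for 22 h at 37 °C before the viability read; nearly all actives have a fitted effect of over 30% in size.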 A digest of the protocol:
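VM7Luc4E2 cells (endogenous full-length ER-alpha, 4×ERE-luciferase) were held 5 days in phenol red-free medium with 10% charcoal-stripped FBS, plated, then given 10.0nM ICI-182,780 and compounds at 15 concentrations for 22hr at 37C; viability read by CellTiter-Fluor fluorescence.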

The target of assay [2] is Progesterone receptor (Homo sapiens) (UniProt P06401). Description: qHTS assay to identify small molecule agonists of the progesterone receptor (PR) signaling pathway (AID 1346784; calls by dose curve; further: nearly all actives have a fitted effect of over 30% in size). The procedure, abridged: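 Beta-lactamase reporter read-out: after 16 hr compound treatment at 37C and a further 2 hr at room temperature with LiveBLAzer B/G FRET substrate, fluorescence was measured in PR-UAS-bla HEK 293T cells grown in 2% charcoal-stripped serum.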

For assay [3] the target is unchanged. Kind of assay: qHTS assay to identify small molecule antagonists of the progesterone receptor (PR) signaling pathway (AID 1346795; active means well fitted inhibition curve with a large enough effect in the signal ratio in the repeat runs, not every such curve was filed as active; the % refers to the signal ratio). A digest of the protocol: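 Read-out is fluorescence from the LiveBLAzer B/G FRET substrate, cleaved by a UAS-controlled beta-lactamase in PR-UAS-bla HEK293T cells after 16 hr exposure to compound plus 1 nM promegestone (final), followed by 2 hr at room temperature.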

Assay [4] can be described thus: qHTS assay to identify small molecule antagonists of the progesterone receptor (PR) signaling pathway - cell viability counter screen (AID 1346798).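 Further: HEK293T PR-UAS-bla cells stimulated with the agonist R5020; series mostly up to about 92 µM; nearly all actives have a fitted effect of over 50% in size.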 The procedure, abridged:
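HEK293T PR-UAS-bla, 2% charcoal-stripped FBS; 4 hr pre-plate; cpd + R5020, 16 h 37C; LiveBLAzer read first; then CellTiter-Glo 30 min RT, luminescence.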

A short description of assay [5]: qHTS assay to identify small molecule antagonists of the TGF-beta/Smad signaling pathway - cell viability counter screen (AID 1346824). Further: nearly all actives have a fitted effect of over 50% in size. A digest of the protocol:
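SBE-bla HEK 293T cells, incubated overnight, then compound plus 0.25 ng/mL TGF-beta1 (stock added) for 5 hr at 37 C. Viability was read in the same wells by CellTiter-Glo luminescence after 30 min at room temperature.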

Assay [6] can be described thus: qHTS assay to identify small molecule agonists of the TGF-beta/Smad signaling pathway - cell viability counter screen (AID 1346829). Further: top concentration of the series differs between compounds; nearly all actives have a fitted effect of over 45% in size. A digest of the protocol:
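In parallel with the Smad reporter read, viability of HEK 293T cells stably carrying SBE-bla is quantified by ATP luminescence following 5 hr compound treatment.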

Assay [7] in a line: qHTS assay to identify small molecule agonists of the TGF-beta/Smad signaling pathway (AID 1346859; active means well fitted activation curve with a large enough effect in the signal ratio in the repeat runs, not every such curve was filed as active; the % refers to the signal ratio; further: series mostly up to about 77 µM). The procedure, abridged:
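SBE-bla HEK 293T, 4,000 cells/well, plated o/n; cpd in DMSO, 5 hr, 37 C/5% CO2; B/G FRET substrate 2 hr RT; ex 405, em 460/530 nm.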

Assay [8] deals with Thyrotropin-releasing hormone receptor (Homo sapiens) (UniProt P34981). Description: qHTS assay to identify small molecule antagonists of the thyrotropin-releasing hormone receptor (TRHR) signaling pathway (AID 1346877; active means well fitted inhibition curve with a large enough effect in the repeat runs, not every such curve was filed as active; further: series mostly up to about 51 µM). The procedure, abridged:
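TRHR-expressing HEK293 cells were seeded, cultured 18 h at 37 °C, then loaded with calcium dye for 2 h. Compounds were pre-incubated 5 min at room temperature before 1 nM TRH (final) was added, and kinetic fluorescence was recorded for 3 min.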

Assay [9] shares this target. Description: qHTS assay to identify small molecule agonists of the thyrotropin-releasing hormone receptor (TRHR) signaling pathway (AID 1346891; calls by dose curve; further: series mostly up to about 58 µM). The procedure, abridged:
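Intracellular calcium rise, read as fluorescence every second for 3 min, served as the agonist signal in dye-loaded HEK293 cells expressing TRHR; each compound ran at 15 concentrations in triplicate.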

The nature of assay [10]: Human pregnane X receptor (PXR) small molecule agonists, qHTS cell viability counter screen (AID 1346977). Further: nearly all actives have a fitted effect of over 50% in size. Further: potency means the concentration at half of the fitted maximal effect. The procedure, abridged: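 PXR-Luc HepG2, 2,000 cells/well, 5% charcoal-stripped FBS; 5hr settle; cpd 24hr, 37C/5% CO2; CellTiter-Fluor at 23hr, read 1hr later (fluorescence).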
Assay [11] is described as follows: Caspase-3/7 induction in CHO-K1 cells by small molecules, qHTS cell viability counter screen (AID 1346979). Further: nearly all actives have a fitted effect of over 35% in size. Further: potency means the concentration at half of the fitted maximal effect. A digest of the protocol: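 Cells (CHO-K1, wild type) are plated at 1,500 per well and incubated 5hr. Test compounds in DMSO are then pinned in, followed by 16hr at 37C and 5% CO2. Viability is read by CellTiter-Fluor fluorescence after 1hr.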
Assay [12] in a line: Caspase-3/7 induction in CHO-K1 cells by small molecules, qHTS assay (AID 1346980). Further: nearly all actives have a fitted effect of over 15% in size. The procedure, abridged:
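Wild-type CHO-K1 cells exposed to compounds for 17hr at 37 C, 5% CO2. Caspase-3/7 activity then measured by Caspase-Glo 3/7 luminescence after 30min at room temperature.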

Assay [13] in a line: Caspase-3/7 induction in HepG2 cells by small molecules, qHTS cell viability counter screen (AID 1346981). Further: series mostly up to about 92 µM; nearly all actives have a fitted effect of over 30% in size. The procedure, abridged: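 Wild-type HepG2 cells (2,000/well) were allowed to settle for 5 hr at 37 C, 5% CO2, then dosed with compounds in DMSO by pin transfer. After 16 hr at 37 C, CellTiter-Fluor was added and fluorescence read 1 hr later.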
For assay [14], the target named is Nuclear receptor subfamily 1 group I member 2 (Homo sapiens) (UniProt O75469). Kind of assay: Human pregnane X receptor (PXR) small molecule agonists, qHTS assay (AID 1346982). Further: nearly all actives have a fitted effect of over 35% in size. Further: potency means the concentration at half of the fitted maximal effect. A digest of the protocol:
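PXR-Luc HepG2 cells (CYP3A4 promoter-driven luciferase) were seeded in medium with 5% charcoal-stripped FBS, left 5 hr at 37 C, then exposed to compounds in DMSO for 24 hr. Luminescence was read after ONE-Glo addition.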

For assay [15], the target named is Cytochrome P450 2D6 (Homo sapiens) (UniProt P10635). Description: Cytochrome P450 Family 2 Subfamily D Member 6 (CYP2D6) small molecule antagonists: luciferase reporter qHTS assay (AID 1671196). Further: nearly all actives have a fitted effect of over 50% in size. Further: potency means the concentration at half of the fitted maximal effect. The procedure, abridged: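 CYP2D6 enzyme–substrate mix was held with compound for 10 min at room temperature, then NADPH regeneration solution was added and the reaction ran 1 h at room temperature. Luciferin product was detected by luminescence after 20 min with detection reagent.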

The nature of assay [16]: Caspase-3/7 induction in HepG2 cells by small molecules, qHTS assay (AID 1346978). Further: nearly all actives have a fitted effect of over 15% in size. The procedure, abridged: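 Wild-type HepG2 cells, 2,000/well, settled 5 hr at 37 C and 5% CO2, then compound-treated for 17 hr; caspase-3/7 activity read by luminescent Caspase-Glo 3/7 after 30 min at room temperature.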
In assay [17] the target is Nuclear receptor subfamily 1 group I member 2 (Rattus norvegicus) (UniProt Q9R1A7). Kind of assay: Rat pregnane X receptor (rPXR) activation by small molecules, qHTS assay (AID 1346983). Further: nearly all actives have a fitted effect of over 20% in size. Conditions: rPXR luciferase reporter cells, One-Glo luminescence, 24 h; hits give high values. A digest of the protocol: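 Cell-based rPXR activation assay: rPXR cells, 2,000 per well, rested 5hr at 37 C, then exposed to compounds in DMSO for 24 hr at 37 C. Luciferase activity read by One-Glo luminescence after 30 min at room temperature.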

The target of assay [18] is Nuclear receptor subfamily 1 group I member 2 (Homo sapiens) (UniProt O75469). Kind of assay: CYP3A4 induction through human pregnane X receptor (PXR) by small molecules, qHTS assay (AID 1346984). Further: nearly all actives have a fitted effect of over 40% in size. The procedure, abridged: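 DPX-2 cells (HepG2 co-transfected with PXR and CYP3A4 promoter-luciferase) treated with compounds 24 h at 37C; luciferin-IPA CYP3A4 substrate 3uM final added for 3 h, then One-Glo; luminescence read. qHTS format.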

Assay [19] shares this target. Kind of assay: Human pregnane X receptor (PXR) activation by small molecules, qHTS assay (AID 1346985). Further: nearly all actives have a fitted effect of over 40% in size. Further: potency means the concentration at half of the fitted maximal effect. A digest of the protocol:
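DPX-2 cells (HepG2 co-transfected with a PXR response element and a CYP3A4-promoter luciferase construct) were seeded at 2,000 per well, rested 5 hr at 37C, then exposed to DMSO-dissolved compounds for 24 hr. Activation was read as luciferase luminescence.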

A short description of assay [20]: qHTS assay to identify small molecule agonists of the progesterone receptor (PR) signaling pathway - cell viability counter screen (AID 1346799; calls by dose curve; further: nearly all actives have a fitted effect of over 45% in size). A digest of the protocol:
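Luminescence from CellTiter-Glo, added after the beta-lactamase FRET read in the same wells, gave cytotoxicity in PR-UAS-bla HEK293T cells treated with compounds for 16 hr at 37C.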

Where “and” joins values, the source holds several entries; their conditions need not be identical. Identical values can stand only once. Values without a mark were called inactive. Results filed as inconclusive are left out. Calls of active or inactive are those of the source. Unless noted, the call rests on the fitted dose curve; in most records, active means well fitted curve in the direction sought with a large enough effect in the repeat runs; inconclusive means weak or mixed curves; inactive means no such curve, though single readings can be large; an effect the other way counts as inactive or inconclusive.
On the % scale 0 is the no-effect control and ±100 the full control effect.

Chain of Thyrotropin-releasing hormone receptor (Homo sapiens) (P34981 whole entry, looked up): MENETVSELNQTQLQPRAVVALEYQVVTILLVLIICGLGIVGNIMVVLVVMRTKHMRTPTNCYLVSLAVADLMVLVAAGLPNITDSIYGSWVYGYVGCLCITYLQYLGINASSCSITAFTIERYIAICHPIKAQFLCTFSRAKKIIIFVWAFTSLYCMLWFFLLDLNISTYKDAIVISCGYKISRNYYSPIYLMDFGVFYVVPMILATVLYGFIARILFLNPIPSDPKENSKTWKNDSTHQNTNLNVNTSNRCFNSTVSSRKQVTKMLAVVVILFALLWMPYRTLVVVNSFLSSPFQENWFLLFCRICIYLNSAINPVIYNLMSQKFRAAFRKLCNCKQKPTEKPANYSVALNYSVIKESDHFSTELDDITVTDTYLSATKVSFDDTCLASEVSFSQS
Chain of Nuclear receptor subfamily 1 group I member 2 (Rattus norvegicus) (Q9R1A7 whole entry, looked up): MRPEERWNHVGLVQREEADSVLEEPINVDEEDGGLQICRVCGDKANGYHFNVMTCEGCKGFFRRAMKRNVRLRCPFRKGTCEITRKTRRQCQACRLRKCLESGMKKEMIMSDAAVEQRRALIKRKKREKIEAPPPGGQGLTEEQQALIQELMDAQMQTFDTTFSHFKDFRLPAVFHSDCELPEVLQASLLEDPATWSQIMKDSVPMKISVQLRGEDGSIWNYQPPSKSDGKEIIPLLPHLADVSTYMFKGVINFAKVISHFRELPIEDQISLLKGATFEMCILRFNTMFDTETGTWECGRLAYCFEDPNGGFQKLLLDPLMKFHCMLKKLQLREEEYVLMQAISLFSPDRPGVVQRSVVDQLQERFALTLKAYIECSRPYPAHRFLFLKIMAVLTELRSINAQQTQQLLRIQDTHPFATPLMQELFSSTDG
Chain of Nuclear receptor subfamily 1 group I member 2 (Homo sapiens) (O75469 whole entry, looked up): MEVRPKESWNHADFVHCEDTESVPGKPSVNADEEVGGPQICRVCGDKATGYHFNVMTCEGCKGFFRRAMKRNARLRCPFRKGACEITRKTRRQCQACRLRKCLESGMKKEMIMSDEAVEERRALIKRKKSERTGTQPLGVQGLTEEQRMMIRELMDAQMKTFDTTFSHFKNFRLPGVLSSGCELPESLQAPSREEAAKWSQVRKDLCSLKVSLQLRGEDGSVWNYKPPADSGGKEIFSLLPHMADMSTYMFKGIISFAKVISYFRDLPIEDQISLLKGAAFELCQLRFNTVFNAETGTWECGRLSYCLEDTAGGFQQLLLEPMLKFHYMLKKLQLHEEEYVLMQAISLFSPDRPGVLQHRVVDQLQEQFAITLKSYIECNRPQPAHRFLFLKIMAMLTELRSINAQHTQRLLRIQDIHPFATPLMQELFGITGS
Chain of Progesterone receptor (Homo sapiens) (P06401 whole entry, looked up): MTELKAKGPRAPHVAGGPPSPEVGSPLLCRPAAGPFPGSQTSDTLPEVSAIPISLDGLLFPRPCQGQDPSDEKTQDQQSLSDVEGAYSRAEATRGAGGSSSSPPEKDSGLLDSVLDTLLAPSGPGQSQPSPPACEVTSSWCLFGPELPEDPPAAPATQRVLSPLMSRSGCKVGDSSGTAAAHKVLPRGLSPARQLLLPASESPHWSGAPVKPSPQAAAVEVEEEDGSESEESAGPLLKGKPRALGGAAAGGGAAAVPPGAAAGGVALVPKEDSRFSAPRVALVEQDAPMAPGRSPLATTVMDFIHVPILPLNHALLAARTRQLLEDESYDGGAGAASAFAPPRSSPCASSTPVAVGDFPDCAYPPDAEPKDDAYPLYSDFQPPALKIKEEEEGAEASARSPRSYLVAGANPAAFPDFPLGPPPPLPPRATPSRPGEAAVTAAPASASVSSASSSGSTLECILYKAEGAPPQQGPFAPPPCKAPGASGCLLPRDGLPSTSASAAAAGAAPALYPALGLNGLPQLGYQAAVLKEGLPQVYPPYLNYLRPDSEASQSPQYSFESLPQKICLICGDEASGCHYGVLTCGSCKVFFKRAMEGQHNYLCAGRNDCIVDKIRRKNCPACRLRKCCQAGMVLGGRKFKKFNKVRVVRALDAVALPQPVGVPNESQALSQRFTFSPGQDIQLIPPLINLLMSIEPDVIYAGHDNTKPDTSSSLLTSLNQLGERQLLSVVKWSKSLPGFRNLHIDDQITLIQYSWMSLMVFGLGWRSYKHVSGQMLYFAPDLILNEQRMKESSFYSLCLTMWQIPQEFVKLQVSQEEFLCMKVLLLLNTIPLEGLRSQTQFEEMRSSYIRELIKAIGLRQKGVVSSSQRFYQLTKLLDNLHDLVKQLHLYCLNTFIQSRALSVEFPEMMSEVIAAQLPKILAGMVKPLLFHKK
Chain of Cytochrome P450 2D6 (Homo sapiens) (P10635 whole entry, looked up): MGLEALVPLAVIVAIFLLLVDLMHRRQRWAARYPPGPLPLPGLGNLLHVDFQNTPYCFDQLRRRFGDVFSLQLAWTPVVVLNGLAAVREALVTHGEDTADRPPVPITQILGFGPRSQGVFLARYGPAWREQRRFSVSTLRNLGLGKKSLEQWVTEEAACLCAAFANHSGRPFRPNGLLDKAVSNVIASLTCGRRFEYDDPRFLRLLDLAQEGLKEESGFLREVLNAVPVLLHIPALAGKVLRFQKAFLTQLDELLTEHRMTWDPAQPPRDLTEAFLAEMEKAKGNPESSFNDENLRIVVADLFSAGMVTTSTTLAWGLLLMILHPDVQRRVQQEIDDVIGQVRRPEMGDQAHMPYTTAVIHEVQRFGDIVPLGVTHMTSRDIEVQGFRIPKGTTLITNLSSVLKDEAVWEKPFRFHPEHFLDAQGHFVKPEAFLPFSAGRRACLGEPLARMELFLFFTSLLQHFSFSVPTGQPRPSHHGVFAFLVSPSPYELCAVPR

Regarding `COCCOc1cc2cc(C(=O)NC3CCN(C(C)C)CC3)n(CC(=O)Nc3ccc(Cl)cn3)c2cn1`, the Potency result in assay [1], in assay [2], in assay [3], in assay [4], in assay [5] and in [6] was “inactive” each time. The Potency result in assay [7], in assay [8], in assay [11], in [12], in assay [13] and in [14] was “inactive” each time. Besides, the Potency result in assay [15] was “inactive”. The result in assay [9] was inactive. Moreover, the Potency in assay [10] was 53.9 µM (active).

With `[Cl][Pt-2]([Cl])([Cl])[Cl]`, the Potency result in assay [1], in [2], in [3], in assay [4], in assay [5] and in assay [6] was “inactive” throughout. The Potency result in assay [7], in assay [8], in assay [10], in assay [16], in assay [12] and in assay [13] was “inactive” in each case. In assay [14], the Potency entry is “inactive”. In assay [9], the molecule was classed as inactive. Moreover, the Potency in [15] was 40.1 µM (active).

Consider `OC/C=C/CO`, for which the Potency entry in assay [1], in assay [2], in [3], in assay [4], in assay [5] and in [6] was “inactive” throughout. The Potency entry in [7], in assay [8], in assay [10], in assay [11], in assay [12] and in assay [14] was “inactive” each time. In [9], the molecule was classed as inactive. In assay [15], the Potency was 17.8 µM (active).

Turning to `CN1CCCCC1CCN1c2ccccc2Sc2ccc(S(C)=O)cc21` (stereo unspecified), the Potency entry in assay [1], in assay [2], in assay [3], in assay [5], in assay [6] and in [7] was “inactive” in each case. Moreover, the Potency entry in assay [8], in [16], in assay [12] and in assay [18] was “inactive” in each case. Further, the result in assay [9] was inactive. Besides, the figures for the Potency in assay [14], in assay [19] and in assay [15] were 4.73 µM (active), 15.8 µM (active) and 0.0871 µM (active), respectively. Besides, the max activation in [17] was -2.96% and -0.765%.

In the case of `Nc1ccc(C(=O)O)c(O)c1`, the Potency entry in assay [1], in [2], in assay [3], in assay [20], in assay [6] and in assay [7] was “inactive” each time. The Potency result in assay [8], in assay [10], in assay [16], in assay [11], in [12] and in assay [13] was “inactive” in each case. Moreover, the Potency result in [14], in [18], in assay [19] and in assay [15] was “inactive” each time. In [9], the result was inactive. Also, the max activation in [17] is -0.56%.

Consider `CCCC(=O)OCCc1ccccc1`, for which the Potency result in [1], in assay [2], in [4], in assay [20], in [5] and in [6] was “inactive” each time. Besides, the Potency entry in assay [7], in [8], in [10], in assay [11], in assay [13] and in [14] was “inactive” throughout. The Potency entry in assay [15] was “inactive”. In addition, the molecule was classed as inactive in [9].

As for `CCCCCCCCCCC[C@@H](C[C@@H]1OC(=O)[C@H]1CCCCCC)OC(=O)[C@H](CC(C)C)NC=O`, the Potency entry in assay [1], in assay [2], in assay [4], in [5], in [6] and in [7] was “inactive” each time. Moreover, the Potency result in assay [8], in assay [10], in assay [16], in assay [12], in assay [13] and in assay [14] was “inactive” each time. Further, the Potency result in [18], in assay [19] and in [15] was “inactive” each time. The call in [9] was inactive. The Potency in assay [11] is 16.8 µM (active). In addition, the max activation in assay [17] was -3.72%.

For the molecule `CC[N+](CC)(CC)CCOc1ccc(/C=C/c2ccccc2)cc1`, the Potency entry in assay [1], in assay [2], in [4], in assay [5], in [6] and in assay [7] was “inactive” throughout. Also, the Potency result in assay [8], in [10], in assay [11], in [12], in assay [13] and in assay [14] was “inactive” throughout. The Potency result in assay [18] and in assay [19] was “inactive” each time. In assay [9], the molecule was called inactive. Moreover, in assay [17], the max activation is -2.42%. Further, in assay [15], the Potency was 15.5 µM (active).
